Reference: PubChem BioAssay (NCATS)
Results filed as inconclusive are left out. Calls of active or inactive are those of the source. Calls come from the whole dose curve; as a rule, active = well fitted curve in the direction sought with a large enough effect; inconclusive = small, poorly fitted or top-dose-only effect, or another doubt; inactive = no such curve, though single readings can be large; an effect the other way counts as inactive or inconclusive.

Key:
[1] = BET inhibitor-based combinations targeting novel dependencies in MECOM-rearranged (r) AML: OCI-AML3 cell line (AID 2202232); conditions: Potency: OCI-AML3 viability; note: nearly all actives have a fitted effect of over 35% in size
Summary of the method: (§1)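 Luminescent ATP readout (CellTiter-Glo) after 48 hr drug exposure gives viability. Curves span 11 concentrations and are normalized to DMSO and empty wells. Activity is reported as area under the curve and its Z-transform within each cell line.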

[2] = BET inhibitor-based combinations targeting novel dependencies in MECOM-rearranged (r) AML: MV-4-11 cell line (AID 2202233); note: nearly all actives have a fitted effect of over 45% in size
Summary of the method: (§2)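 Luminescent ATP readout (CellTiter-Glo, 15 min at room temperature) after 48 hr drug exposure gave viability. Dose-response curves, normalized to DMSO and empty-well controls, were summarized as area under the curve and its mean-centred Z-score.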

[3] = BET inhibitor-based combinations targeting novel dependencies in MECOM-rearranged (r) AML: UCSD-AML1 cell line (AID 2202235); note: nearly all actives have a fitted effect of over 40% in size
Summary of the method: as §2

[4] = BET inhibitor-based combinations targeting novel dependencies in MECOM-rearranged (r) AML: HNT-34 cell line (AID 2202234); note: nearly all actives have a fitted effect of over 35% in size
Summary of the method: as §2

[5] = BET inhibitor-based combinations targeting novel dependencies in MECOM-rearranged (r) AML: AML-194 cell line (AID 2202237; note: nearly all actives have a fitted effect of over 40% in size)
Summary of the method: as §1

[6] = BET inhibitor-based combinations targeting novel dependencies in MECOM-rearranged (r) AML: AML-191 cell line (AID 2202236; note: nearly all actives have a fitted effect of over 35% in size)
Summary of the method: as §1
Potency is the fitted concentration of half-maximal effect.

SMILES	Potency [1]	Potency [2]	Potency [3]	Potency [4]	Potency [5]	Potency [6]
Cn1cc(-c2ccc(-c3cncc(Cl)c3N3CCC4(CCNC4=O)CC3)cc2)cn1	16.6 µM (active)	14.8 µM (active)	inactive			
CC(C)Oc1ccc(-c2nn([C@@H](C)c3oc4ccc(F)cc4c(=O)c3-c3cccc(F)c3)c3ncnc(N)c23)cc1F	11.8 µM (active)	16.6 µM (active)	inactive			
N#Cc1ccc(-c2c(-c3ncn[nH]3)sc(N3CCOCC3)c2C#N)c(F)c1	5.9 µM (active)	5.9 µM (active)	1.32 µM (active)	10.5 µM (active)	3.32 µM (active)	
CCN(CC)C(=S)SSC(=S)N(CC)CC	0.332 µM (active)	0.263 µM (active)		0.332 µM (active)	0.296 µM (active)	0.296 µM (active)
C/C(=C\C(=O)Nc1ccccc1C(=O)O)c1ccc2ccccc2c1	inactive		inactive	inactive	inactive	
[O-][n+]1cccc(-c2nc3c(Cl)cccc3cc2[C@@H](Nc2ncnc3cccnc23)C(F)(F)F)c1	5.25 µM (active)	8.33 µM (active)	6.61 µM (active)			
O=C(O)C[C@H]1CCc2c1[nH]c1ccc(OCc3ccc(C4CCCC4)c(C(F)(F)F)c3)cc21	13.2 µM (active)	5.9 µM (active)	inactive			
CCN(C(=O)c1c(O)c2c(Cl)cccc2n(C)c1=O)c1ccccc1	13.2 µM (active)	14.8 µM (active)				9.34 µM (active)
COC(=O)Nc1nc2ccc(S(=O)c3ccccc3)cc2[nH]1 (centres undefined)	26.3 µM (active)	16.6 µM (active)	7.42 µM (active)		7.42 µM (active)	6.61 µM (active)
Cn1cc(/C=C/C(=O)c2cccc(F)c2)cc1/C=C/C(=O)NO	3.32 µM (active)	4.68 µM (active)	4.17 µM (active)		11.8 µM (active)	
CC(=O)NCCCS(=O)(=O)O	inactive		inactive	inactive	inactive	inactive
CN[C@@H](C)C(=O)N[C@H](C(=O)N1CCC[C@H]1C(=O)Nc1snnc1-c1ccccc1)C1CCCCC1	inactive		1.86 µM (active)	inactive	3.32 µM (active)	
CC(C)Oc1ccc(C(=O)N[C@H](CNC(=O)CN(C)C)Cc2ccc(-c3cn4cccc([C@H](C)O)c4n3)cc2)cc1Cl	0.263 µM (active)	0.166 µM (active)	0.332 µM (active)		0.332 µM (active)	0.263 µM (active)
CCOC(=O)N[C@@H]1CC[C@@H]2[C@@H](C1)C[C@H]1C(=O)O[C@H](C)[C@H]1[C@H]2/C=C/c1ccc(-c2cccc(F)c2)cn1	14.8 µM (active)	26.3 µM (active)	inactive			inactive
C=CCN(/C=C1\C(=O)O[C@@H](COC)[C@]2(C)C1=C(O)C(=O)C1=C2[C@@H](OC(C)=O)C[C@]2(C)C(=O)CC[C@H]12)CC=C	inactive	20.9 µM (active)		20.9 µM (active)	18.6 µM (active)	20.9 µM (active)
Cc1ncc(NC(=O)c2cccc(C(F)(F)F)c2)cc1-c1cnc(OC2CCOCC2)c(N2CCOCC2)c1	0.0833 µM (active)		8.33 µM (active)	6.61 µM (active)		11.8 µM (active)
CC1(C)CCC2(CC1)N[C@@H](C(=O)N[C@@H]1CC[C@@H](C(N)=O)OC1)[C@H](c1ccnc(Cl)c1F)[C@]21C(=O)Nc2cc(Cl)ccc21	0.715 µM (active)	0.0715 µM (active)		0.16 µM (active)	0.637 µM (active)	0.358 µM (active)
C=CCNC1=C2C[C@@H](C)C[C@H](OC)[C@H](O)[C@@H](C)/C=C(\C)[C@H](OC(N)=O)[C@@H](OC)/C=C\C=C(/C)C(=O)NC(=CC1=O)C2=O	10.5 µM (active)	1.86 µM (active)	10.5 µM (active)		16.6 µM (active)	18.6 µM (active)
CN(C)CCCOc1ccc(-c2ccc3ncc4c(c3c2)n(C2CCOCC2)c(=O)n4C)cn1		4.07 µM (active)		2.57 µM (active)		
CO[C@H]1/C=C/O[C@@]2(C)Oc3c(C)c(O)c4c(O)c(c(/C=N\N5CCN(C6CCCC6)CC5)c(O)c4c3C2=O)NC(=O)/C(C)=C\C=C\[C@H](C)[C@H](O)[C@@H](C)[C@@H](O)[C@@H](C)[C@H](OC(C)=O)[C@@H]1C		23.5 µM (active)				
CC(C)n1cc(-c2ccc3c(c2)N(C)CC3)c2c(NS(=O)(=O)c3ccn(C)n3)ccnc21	inactive		inactive		inactive	
Cc1ccc(Nc2nnc(Cc3ccncc3)c3ccccc23)cc1Br		16.6 µM (active)	inactive	20.9 µM (active)		
COC1=C(OC)C(=O)C(CCCCCCCCCCO)=C(C)C1=O	16.6 µM (active)					18.6 µM (active)
Nc1ncc(C(=O)NC2CN(C(=O)C3CC3)C2)c2ccc(-c3cccc(F)c3)nc12	7.42 µM (active)		23.5 µM (active)		inactive	
COC(=O)N[C@H](C(=O)N1CCC[C@H]1c1ncc(-c2ccc(-c3ccc(-c4cnc([C@@H]5CCCN5C(=O)[C@@H](NC(=O)OC)C(C)C)[nH]4)cc3)cc2)[nH]1)C(C)C	inactive		inactive			
C=CC(=O)N1CCC(C2CCNc3c(C(N)=O)c(-c4ccc(Oc5ccccc5)cc4)nn32)CC1 (centres undefined)	13.2 µM (active)		inactive			
COc1ccnc(CS(=O)c2nc3ccc(OC(F)F)cc3[nH]2)c1OC (centres undefined)	23.5 µM (active)		inactive	inactive	inactive	

SMILES	Potency [1]	Potency [2]	Potency [3]	Potency [4]	Potency [5]	Potency [6]
CN1CCN(c2nc(C3=C(c4c[nH]c5ccccc45)C(=O)NC3=O)c3ccccc3n2)CC1		1.86 µM (active)				
O=C(NCc1ccncc1)C12C[C@H]3C[C@@H](C1)CC(c1ccc(Cl)cc1)(C3)C2	20.9 µM (active)		inactive			
COc1cc(NCc2ccc3nc(N)nc(N)c3c2C)cc(OC)c1OC		5.9 µM (active)				
CCOC(=O)c1c(CSc2ccccc2)n(C)c2cc(Br)c(O)c(CN(C)C)c12		18.6 µM (active)		11.8 µM (active)		
CNC(=O)[C@H]1O[C@@H](n2cnc3c(NCc4cccc(I)c4)nc(Cl)nc32)[C@H](O)[C@@H]1O	inactive		inactive		inactive	inactive
CC(C)n1cnc2c(NCCCCCCNC(=O)OC(C)(C)C)nc(NCCO)nc21		16.6 µM (active)				
C[C@H]1CNC(=O)c2cnn3ccc(nc23)N[C@H](C)c2cc(F)ccc2O1		1.32 µM (active)	0.833 µM (active)	0.833 µM (active)		
Clc1ccc(COC(Cn2ccnc2)c2ccc(Cl)cc2Cl)cc1 (centres undefined)		20.9 µM (active)				
Nc1nccc(-c2c(-c3ccc(F)cc3)ncn2C2CCN(Cc3ccon3)CC2)n1		10.5 µM (active)		8.33 µM (active)		
C[C@@H](C(=O)Nc1ccc(Cl)cc1)C1CCC(c2ccnc3ccc(F)cc23)CC1 (some centres undefined)	inactive		inactive		inactive	
CCN1C(=O)N2Cc3cc(OC)cc(OC)c3[C@@H](C)C=C2C12CCN(Cc1cc(C)cc(C)c1)CC2		29.5 µM (active)		23.5 µM (active)		
COC(=O)C1=C(C)NC(c2ncc(F)cc2F)=N[C@H]1c1ccc(F)cc1Cl		18.6 µM (active)		16.6 µM (active)		
CC[C@H](NC(=O)[C@H](C)NC)C(=O)N1C[C@@H](O)C[C@H]1Cc1c(-c2[nH]c3cc(F)ccc3c2C[C@@H]2C[C@H](O)CN2C(=O)[C@H](CC)NC(=O)[C@H](C)NC)[nH]c2cc(F)ccc12	inactive		0.332 µM (active)		1.18 µM (active)	0.742 µM (active)
CC(C)(O)C1CCC(Nc2ccc3ncc(-c4cccc(C(F)(F)F)c4)n3n2)CC1 (centres undefined)		3.32 µM (active)	6.61 µM (active)	6.61 µM (active)		5.9 µM (active)
Cn1cc(-c2cc(Oc3cc(F)c(NC(=O)C4(C(=O)Nc5ccccc5)CC4)cc3F)ccn2)cn1		0.742 µM (active)		5.25 µM (active)		
N#CCC1(n2cc(-c3ncnc4[nH]ccc34)cn2)CN(C2CCN(C(=O)c3ccnc(C(F)(F)F)c3F)CC2)C1	1.66 µM (active)		3.72 µM (active)			
NS(=O)(=O)c1ccc(NC(=S)N2CCN(C/C=C/c3ccccc3)CC2)cc1	20.9 µM (active)		inactive		inactive	
Cc1cc(C(=O)NOCCO)c(Nc2ccc(I)cc2F)n(C)c1=O		0.0295 µM (active)		0.0468 µM (active)		
CO[C@H]1/C=C/O[C@@]2(C)Oc3c(C)c(O)c4c(O)c(c5c(c4c3C2=O)=NC2(CCN(CC(C)C)CC2)N=5)NC(=O)/C(C)=C/C=C/[C@H](C)[C@H](O)[C@@H](C)[C@@H](O)[C@@H](C)[C@H](OC(C)=O)[C@@H]1C	16.6 µM (active)		inactive			18.6 µM (active)
Cc1cccc(/C=N/Nc2cc(N3CCOCC3)nc(OCCc3ccccn3)n2)c1		7.42 µM (active)				
COC(=O)C1=C(C)NC(c2ncc(F)cc2F)=N[C@@H]1c1ccc(F)cc1Cl	inactive				inactive	inactive
NC(=O)c1cnc2[nH]ccc2c1NC1C2CC3C[C@H]1CC(O)(C3)C2 (some centres undefined)		0.209 µM (active)	0.833 µM (active)	8.33 µM (active)		
CCNc1cc(NC2CCC(O)CC2)nc(Nc2ccc3c(ccn3Cc3ccccc3)c2)n1 (centres undefined)	inactive			inactive		inactive
O=c1cc(-c2ccc(O)c(O)c2)oc2cc(O)cc(O)c12		8.33 µM (active)				
CN(C)c1ccc(O)c2c1C[C@H]1C[C@H]3[C@H](N(C)C)C(=O)C(C(N)=O)=C(O)[C@@]3(O)C(=O)C1=C2O		inactive	inactive	13.2 µM (active)		
OC1CCC(Oc2cccc3cnc(Nc4ccc5nc[nH]c5c4)nc23)CC1 (centres undefined)	1.48 µM (active)			0.934 µM (active)	1.32 µM (active)	0.833 µM (active)
